# Results from PubChem BioAssay (NCATS).
# Several values for one entry are separate records, joined by “and”; a condition that tells them apart may be missing. Equal values may be shown once. Results filed as inconclusive are left out. A structure can be active in one record and inactive in another. A number with no mark means an inactive call. Activity calls are given as the source filed them. Calls come from the whole dose curve; as a rule, active = well fitted inhibition curve with a large enough effect; inconclusive = small, poorly fitted or top-dose-only effect; inactive = flat fitted curve, though single readings scatter.
# Experiments:
# CRL-7250 = normal cell line; assay: Cytotoxic Profiling of Annotated Libraries Using Quantitative High-Throughput Screening (AID 1296008); settings: Five cell lines viability, CellTiter-Glo ATP luminescence, 48-72 h; max response: hits give low values
# Outline: (§1)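 Compounds were pin-transferred onto cells and incubated 48 or 72 hr at 37 degree Celsius, 95% humidity. CellTiter-Glo was added, plates sat 10 min at room temperature, then ATP-coupled luminescence was imaged as the viability read-out.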
# HEK293 = assay: as above; settings: Five cell lines viability, CellTiter-Glo ATP luminescence, 48-72 h; max response: hits give low values
# Outline: as §1
# KB-3-1 = assay: as above; settings: Five cell lines viability, CellTiter-Glo ATP luminescence, 48-72 h; max response: hits give low values
# Outline: as §1
# NIH3T3 = assay: as above; settings: Five cell lines viability, CellTiter-Glo ATP luminescence, 48-72 h; max response: hits give low values
# Outline: as §1
# MCC-13 = assay: qHTS assay to identify novel small-molecules to repurpose for Merkel cell carcinoma treatment (AID 1296009); settings: MCC and control cell lines, CellTiter-Glo viability, 72 h; series mostly up to 46 µM
# Outline: (§2)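 Viability readout: ATP luminescence (CellTiter-Glo) after 72 hr drug exposure at 37 degree celsius. Dose-response format was 8 points for NPC and 11 points for MIPE; data normalized to in-plate controls.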
# MKL-1 = assay: as above; settings: MCC and control cell lines, CellTiter-Glo viability, 72 h; series mostly up to 46 µM
# Outline: as §2
# HaCat [1] = assay: Cytotoxic Profiling of Annotated Libraries Using Quantitative High-Throughput Screening (AID 1296008); settings: Five cell lines viability, CellTiter-Glo ATP luminescence, 48-72 h; max response: hits give low values
# Outline: as §1
# HEK293T = assay: qHTS assay to identify novel small-molecules to repurpose for Merkel cell carcinoma treatment (AID 1296009); settings: MCC and control cell lines, CellTiter-Glo viability, 72 h; at 44.8 µM (top of the series) unless noted
# Outline: as §2
# MCC-26 = assay: as above; settings: MCC and control cell lines, CellTiter-Glo viability, 72 h; series mostly up to 46 µM
# Outline: as §2
# HACAT [2] = assay: as above; settings: MCC and control cell lines, CellTiter-Glo viability, 72 h; series mostly up to 44.8 µM
# Outline: as §2
# % is set by controls: 0 for no effect and ±100 for the full control effect; potency is the fitted concentration of half-maximal effect.
# Note: nearly all actives have a fitted effect of over 60% in size.
smiles,measurement,setting,value
c1cc(-c2cnn3cc(-c4ccc(OCCN5CCCCC5)cc4)cnc23)ccn1,Potency,CRL-7250,6.62 µM (active)
same,Potency,HEK293,3.32 µM (active)
same,Potency,KB-3-1,3.72 µM (active)
same,Potency,NIH3T3,0.372 µM (active)
same,Potency,MCC-13,16.6 µM (active)
same,Potency,MKL-1,11.8 µM (active)
CC(=O)SC[C@@H](C)C(=O)N1CCC[C@H]1C(=O)N[C@@H](Cc1ccccc1)C(=O)O,max response,CRL-7250,1.31%
same,max response,HaCat [1],1.63%
same,max response,KB-3-1,2.35%
same,max response,NIH3T3,0.0761%
same,outcome,HEK293T,inactive
same,Potency,MCC-13,inactive
same,Potency,MCC-26,inactive
same,Potency,MKL-1,inactive
COc1cc(C(=O)N2CCC(N3CCN(C)CC3)CC2)ccc1Nc1ncc2c(n1)N(C)c1ccccc1C(=O)N2C,Potency,CRL-7250,3.66 µM (active)
same,Potency,HEK293,11.8 µM (active) and 9.2 µM (active)
same,Potency,KB-3-1,14.8 µM (active) and 16.4 µM (active)
same,Potency,NIH3T3,13 µM (active)
same,Potency,MCC-13,inactive
CCN(CC)CCNC(=O)c1ccc2nc(-c3ccccc3)c(-c3ccc(CN4CCC(n5c(=O)[nH]c6ccccc65)CC4)cc3)nc2c1,Potency,CRL-7250,9.35 µM (active)
same,Potency,HEK293,2.96 µM (active) and 8.2 µM (active)
same,Potency,NIH3T3,10.5 µM (active)
same,Potency,MCC-13,8.33 µM (active)
same,Potency,MKL-1,1.32 µM (active)
Cc1cc(C(=O)N2CCN(c3cccc(Cl)c3)CC2)n(-c2ccccc2)n1,Potency,CRL-7250,4.69 µM (active) and 5.8 µM (active)
same,Potency,HEK293,526 nM (active) and 1.46 µM (active)
same,Potency,KB-3-1,833 nM (active) and 1.64 µM (active)
O=C(O)c1ccc2c(c1)nc(Nc1cccc(Cl)c1)c1ccncc12,Potency,CRL-7250,14.6 µM (active)
same,Potency,HEK293,10.3 µM (active)
same,Potency,KB-3-1,20.6 µM (active)
same,max response,KB-3-1,6.46%
same,outcome,NIH3T3,inactive
same,Potency,MCC-26,inactive
same,Potency,MKL-1,inactive
Cc1ccc(C(=O)Nc2cccc(C(F)(F)F)c2)cc1-c1ccc2nc(NCCN3CCOCC3)ncc2c1,Potency,CRL-7250,4.18 µM (active) and 7.31 µM (active)
same,Potency,HaCat [1],6.51 µM (active)
same,Potency,KB-3-1,16.6 µM (active)
same,Potency,NIH3T3,10.5 µM (active) and 18.4 µM (active)
same,Potency,MCC-13,11.8 µM (active)
same,Potency,MCC-26,18.7 µM (active)
CC(C)c1nn(-c2c(Cl)cccc2Cl)c2nc(Cc3ccc(OCCO)cc3)[nH]c(=O)c12,Potency,CRL-7250,0.0291 µM (active)
same,Potency,HaCat [1],118 nM (active) and 231 nM (active)
same,Potency,KB-3-1,0.058 µM (active)
same,Potency,NIH3T3,93.5 nM (active) and 130 nM (active)
same,Potency,MCC-13,0.105 µM (active)
same,Potency,MKL-1,0.132 µM (active)
CC(C)c1cnn2c(NCc3ccccc3)cc(N[C@@H](CO)[C@H](O)CO)nc12,Potency,CRL-7250,0.296 µM (active)
same,Potency,HaCat [1],469 nM (active) and 4.11 µM (active)
same,Potency,KB-3-1,0.731 µM (active)
same,Potency,NIH3T3,935 nM (active) and 3.66 µM (active)
same,Potency,MCC-13,1.66 µM (active)
same,Potency,MCC-26,0.743 µM (active)
Nc1nc(-c2nn(Cc3ccccc3F)c3ncccc23)nc(N)c1N1CCOCC1,max response,CRL-7250,-1.46%
same,max response,HaCat [1],-22.5%
same,max response,KB-3-1,6.89%
same,max response,NIH3T3,-10.6%
same,Potency,MCC-13,inactive
same,Potency,MKL-1,inactive
COc1ccc(CC2c3cc(OC)c(OC)cc3CC[N+]2(C)CCC(=O)OCCCCCOC(=O)CC[N+]2(C)CCc3cc(OC)c(OC)cc3C2Cc2ccc(OC)c(OC)c2)cc1OC (stereo not drawn),max response,CRL-7250,-0.557%
same,max response,HaCat [1],3.6%
same,max response,KB-3-1,4.25% and 0.363%
same,max response,NIH3T3,-6.84%
same,"activity change, negative = cytotoxicity",MCC-13,-6.08% [at 9.22 µM]
same,"activity change, negative = cytotoxicity",MKL-1,-7.93% [at 9.22 µM]
c1nc2nc(Nc3ccc(N4CCOCC4)cc3)nc(NC3CCCCC3)c2[nH]1,Potency,HEK293,935 nM (active) and 252 nM (active)
same,Potency,HaCat [1],2.64 µM (active) and 2 µM (active)
same,Potency,KB-3-1,4.18 µM (active)
same,Potency,NIH3T3,1.48 µM (active) and 2.24 µM (active)
C=C1C(=CC=C2CCCC3(C)[C@@H]([C@H](C)C=CC=CC(O)(CC)CC)CC[C@@H]23)C[C@@H](O)C[C@@H]1O (stereo partly drawn),max response,CRL-7250,4.9%
same,outcome,HaCat [1],inactive
same,outcome,KB-3-1,inactive
same,Potency,HACAT [2],inactive
same,Potency,MCC-13,inactive
same,Potency,MCC-26,inactive
same,Potency,MKL-1,inactive
COc1cccc2c(NCc3ccccc3)nc(-n3c(N)nc4ccccc43)nc12,Potency,CRL-7250,8.33 µM (active)
same,max response,KB-3-1,-11.5%
same,Potency,NIH3T3,10.5 µM (active)
same,Potency,MKL-1,9.35 µM (active)
Cc1cc(Nc2cc(N3CCN(C)CC3)nc(Sc3ccc(NC(=O)C4CC4)cc3)n2)n[nH]1,Potency,HEK293,7.43 µM (active) and 7.31 µM (active)
same,Potency,HaCat [1],6.62 µM (active)
same,Potency,KB-3-1,8.33 µM (active) and 8.2 µM (active)
same,Potency,NIH3T3,16.6 µM (active) and 20.6 µM (active)
C#Cc1cccc(Nc2ncnc3cc(OC)c(OCCCCCCC(=O)NO)cc23)c1,Potency,CRL-7250,4.69 µM (active)
same,Potency,HaCat [1],2.64 µM (active) and 6.51 µM (active)
same,Potency,KB-3-1,1.48 µM (active) and 4.11 µM (active)
same,Potency,NIH3T3,13.2 µM (active)
same,Potency,MCC-13,16.6 µM (active)
same,Potency,MCC-26,10.5 µM (active)
same,Potency,MKL-1,0.935 µM (active)
CC(=O)OCCN1C(=O)c2c(C)nc3ccc(S(=O)(=O)N4CCOCC4)cc3c2C1=O,max response,CRL-7250,-12.8%
same,max response,HaCat [1],1.24%
same,outcome,KB-3-1,inactive
same,max response,NIH3T3,2.81%
same,Potency,MCC-13,inactive
same,Potency,MCC-26,inactive
same,Potency,MKL-1,inactive
CCOc1cc2ncc(C#N)c(Nc3ccc(F)c(Cl)c3)c2cc1NC(=O)C=CCN(C)C,Potency,CRL-7250,0.105 µM (active)
same,Potency,HaCat [1],0.0166 µM (active)
same,Potency,KB-3-1,5.9 µM (active)
same,Potency,NIH3T3,1.48 µM (active)
same,Potency,MCC-13,23.5 µM (active)
same,Potency,MKL-1,14.8 µM (active)
O=C(O)C1(Cc2cccc(Nc3nccs3)n2)CCC(Oc2cccc(Cl)c2F)CC1 (stereo not drawn),max response,CRL-7250,-5.96% and -3.26%
same,Potency,HaCat [1],5.26 µM (active) and 4.61 µM (active)
same,Potency,KB-3-1,2.35 µM (active)
same,Potency,MCC-13,10.5 µM (active)
same,Potency,MCC-26,inactive
